{"source": "PubChem BioAssay AID1159580", "about": "(chemical genetic matrix, 2015)", "test": "chemical genetic growth profiling, strain panel (AID 1159580);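 also: tested at 20 µM; growth read once vehicle control cultures reached saturation at 30 °C; 1 = growth at the plate median or of vehicle wells; lower values mean less growth of the strain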", "conditions": "growth OD", "note": "Hit rate of the full screen: of about 5,500 compounds, about 2,000 (36%) were called active. About 18% were inconclusive and are not listed. The list shows a part of the results. A number with no mark means an inactive call. Rule as the data show it: active = normalized growth mostly below about 0.91 (no sharp cut-off); inconclusive = no clear call, values can overlap the other calls; inactive = mostly above about 0.92."}
{"compound": "CC(=O)O[C@]1(C(C)=O)CCC2C3C[C@H](C)C4=CC(=O)CC[C@]4(C)C3CC[C@@]21C", "note": "(stereo partly drawn)", "values": [{"measurement": "normalized growth", "setting": "S. cerevisiae deletion strains, locus YJR075W, strain HOC1, active compounds read low", "value": 0.99}, {"measurement": "normalized growth", "setting": "S. cerevisiae deletion strains, locus YKL009W, strain mrt4, active compounds read low", "value": 0.973}, {"measurement": "normalized growth", "setting": "S. cerevisiae deletion strains, locus YKL068W, active compounds read low", "value": 0.971}, {"measurement": "normalized growth", "setting": "S. cerevisiae deletion strains, locus YKL085W, strain MDH1 (second series), active compounds read low", "value": 0.977}, {"measurement": "normalized growth", "setting": "S. cerevisiae deletion strains, locus YKL085W, strain MDH1, active compounds read low", "value": 0.977}, {"measurement": "normalized growth", "setting": "S. cerevisiae deletion strains, locus YKL160W, strain elf1, active compounds read low", "value": 0.911}, {"measurement": "normalized growth", "setting": "S. cerevisiae deletion strains, locus YKL190W, strain CNB1, active compounds read low", "value": 0.989}, {"measurement": "normalized growth", "setting": "S. cerevisiae deletion strains, locus YKR001C, strain vps1, active compounds read low", "value": 0.956}, {"measurement": "normalized growth", "setting": "S. cerevisiae deletion strains, locus YKR026C, strain gcn3, active compounds read low", "value": 0.981}, {"measurement": "normalized growth", "setting": "S. cerevisiae deletion strains, locus YKR091W, strain srl3, active compounds read low", "value": 0.959}, {"measurement": "normalized growth", "setting": "S. cerevisiae deletion strains, locus YLL001W, strain dnm1, active compounds read low", "value": "0.894 (active)"}, {"measurement": "normalized growth", "setting": "S. cerevisiae deletion strains, locus YLL026W, active compounds read low", "value": 0.976}, {"measurement": "normalized growth", "setting": "S. cerevisiae deletion strains, locus YLL041C, strain sdh2, active compounds read low", "value": 0.968}, {"measurement": "normalized growth", "setting": "S. cerevisiae deletion strains, locus YLR027C, strain aat2, active compounds read low", "value": 0.976}, {"measurement": "normalized growth", "setting": "S. cerevisiae deletion strains, locus YLR039C, strain RIC1, active compounds read low", "value": 1.05}, {"measurement": "normalized growth", "setting": "S. cerevisiae deletion strains, locus YLR058C, strain SHM2, active compounds read low", "value": 0.979}, {"measurement": "normalized growth", "setting": "S. cerevisiae deletion strains, locus YLR102C, strain apc9, active compounds read low", "value": 0.989}, {"measurement": "normalized growth", "setting": "S. cerevisiae deletion strains, locus YLR113W, strain HOG1, active compounds read low", "value": 0.965}, {"measurement": "normalized growth", "setting": "S. cerevisiae deletion strains, locus YLR221C, strain rsa3, active compounds read low", "value": "0.9 (active)"}, {"measurement": "normalized growth", "setting": "S. cerevisiae deletion strains, locus YLR258W, strain gsy2, active compounds read low", "value": 0.949}, {"measurement": "normalized growth", "setting": "S. cerevisiae deletion strains, locus YLR262C, strain YPT6 (second series), active compounds read low", "value": "0.815 (active)"}, {"measurement": "normalized growth", "setting": "S. cerevisiae deletion strains, locus YLR262C, strain YPT6, active compounds read low", "value": 0.957}, {"measurement": "normalized growth", "setting": "S. cerevisiae deletion strains, locus YLR268W, strain sec22, active compounds read low", "value": 0.977}, {"measurement": "normalized growth", "setting": "S. cerevisiae deletion strains, locus YLR320W, strain mms22, active compounds read low", "value": "0.875 (active)"}, {"measurement": "normalized growth", "setting": "S. cerevisiae deletion strains, locus YLR330W, strain CHS5, active compounds read low", "value": 0.988}, {"measurement": "normalized growth", "setting": "S. cerevisiae deletion strains, locus YLR342W, strain FKS1 (second series), active compounds read low", "value": 0.984}, {"measurement": "normalized growth", "setting": "S. cerevisiae deletion strains, locus YLR342W, strain FKS1, active compounds read low", "value": 0.948}, {"measurement": "normalized growth", "setting": "S. cerevisiae deletion strains, locus YLR357W, strain rsc2, active compounds read low", "value": 0.939}, {"measurement": "normalized growth", "setting": "S. cerevisiae deletion strains, locus YLR370C, strain arc18, active compounds read low", "value": 0.925}, {"measurement": "normalized growth", "setting": "S. cerevisiae deletion strains, locus YLR371W, strain rom2, active compounds read low", "value": 0.985}, {"measurement": "normalized growth", "setting": "S. cerevisiae deletion strains, locus YLR384C, strain iki3, active compounds read low", "value": 0.977}, {"measurement": "normalized growth", "setting": "S. cerevisiae deletion strains, locus YLR418C, strain cdc73, active compounds read low", "value": "0.829 (active)"}, {"measurement": "normalized growth", "setting": "S. cerevisiae deletion strains, locus YML016C, strain PPZ1, active compounds read low", "value": 0.996}, {"measurement": "normalized growth", "setting": "S. cerevisiae deletion strains, locus YML032C, strain rad52, active compounds read low", "value": 0.984}, {"measurement": "normalized growth", "setting": "S. cerevisiae deletion strains, locus YML120C, strain ndi1, active compounds read low", "value": 0.916}, {"measurement": "normalized growth", "setting": "S. cerevisiae deletion strains, locus YML124C, strain tub3, active compounds read low", "value": 0.986}, {"measurement": "normalized growth", "setting": "S. cerevisiae deletion strains, locus YMR058W, strain fet3, active compounds read low", "value": 0.968}, {"measurement": "normalized growth", "setting": "S. cerevisiae deletion strains, locus YMR078C, strain ctf18, active compounds read low", "value": 0.97}, {"measurement": "normalized growth", "setting": "S. cerevisiae deletion strains, locus YMR125W, strain sto1, active compounds read low", "value": 0.947}, {"measurement": "normalized growth", "setting": "S. cerevisiae deletion strains, locus YMR129W, active compounds read low", "value": 0.972}, {"measurement": "normalized growth", "setting": "S. cerevisiae deletion strains, locus YMR205C, strain PFK2, active compounds read low", "value": 0.906}, {"measurement": "normalized growth", "setting": "S. cerevisiae deletion strains, locus YMR223W, strain ubp8, active compounds read low", "value": 0.917}, {"measurement": "normalized growth", "setting": "S. cerevisiae deletion strains, locus YMR231W, strain pep5, active compounds read low", "value": 0.978}, {"measurement": "normalized growth", "setting": "S. cerevisiae deletion strains, locus YMR263W, strain SAP30, active compounds read low", "value": 0.989}, {"measurement": "normalized growth", "setting": "S. cerevisiae deletion strains, locus YMR307W, strain GAS1, active compounds read low", "value": 0.992}, {"measurement": "normalized growth", "setting": "S. cerevisiae deletion strains, locus YNL067W, strain RPL9B, active compounds read low", "value": 0.993}, {"measurement": "normalized growth", "setting": "S. cerevisiae deletion strains, locus YNL071W, strain lat1, active compounds read low", "value": "0.876 (active)"}, {"measurement": "normalized growth", "setting": "S. cerevisiae deletion strains, locus YNL153C, strain GIM3, active compounds read low", "value": 0.983}, {"measurement": "normalized growth", "setting": "S. cerevisiae deletion strains, locus YNL183C, strain NPR1, active compounds read low", "value": 0.951}, {"measurement": "normalized growth", "setting": "S. cerevisiae deletion strains, locus YNL209W, strain ssb2, active compounds read low", "value": 0.958}, {"measurement": "normalized growth", "setting": "S. cerevisiae deletion strains, locus YNL233W, strain BNI4, active compounds read low", "value": 0.989}, {"measurement": "normalized growth", "setting": "S. cerevisiae deletion strains, locus YNL248C, strain rpa49, active compounds read low", "value": 0.955}, {"measurement": "normalized growth", "setting": "S. cerevisiae deletion strains, locus YNL250W, strain rad50, active compounds read low", "value": 0.986}, {"measurement": "normalized growth", "setting": "S. cerevisiae deletion strains, locus YNL271C, strain bni1, active compounds read low", "value": 0.969}, {"measurement": "normalized growth", "setting": "S. cerevisiae deletion strains, locus YNL298W, strain CLA4, active compounds read low", "value": 0.953}, {"measurement": "normalized growth", "setting": "S. cerevisiae deletion strains, locus YNL307C, strain MCK1, active compounds read low", "value": 0.914}, {"measurement": "normalized growth", "setting": "S. cerevisiae deletion strains, locus YNL322C, strain KRE1 (second series), active compounds read low", "value": 0.962}, {"measurement": "normalized growth", "setting": "S. cerevisiae deletion strains, locus YNR049C, strain mso1, active compounds read low", "value": 0.974}, {"measurement": "normalized growth", "setting": "S. cerevisiae deletion strains, locus YNR052C, strain pop2, active compounds read low", "value": 0.994}, {"measurement": "normalized growth", "setting": "S. cerevisiae deletion strains, locus YOL012C, strain htz1", "value": 1.07}, {"measurement": "normalized growth", "setting": "S. cerevisiae deletion strains, locus YOL147C, strain pex11, active compounds read low", "value": 0.983}, {"measurement": "normalized growth", "setting": "S. cerevisiae deletion strains, locus YOR001W, strain rrp6, active compounds read low", "value": 1.01}, {"measurement": "normalized growth", "setting": "S. cerevisiae deletion strains, locus YOR061W, strain CKA2, active compounds read low", "value": 0.987}, {"measurement": "normalized growth", "setting": "S. cerevisiae deletion strains, locus YOR069W, strain VPS5, active compounds read low", "value": 0.984}, {"measurement": "normalized growth", "setting": "S. cerevisiae deletion strains, locus YOR070C, strain gyp1, active compounds read low", "value": 0.967}, {"measurement": "normalized growth", "setting": "S. cerevisiae deletion strains, locus YOR080W, strain dia2, active compounds read low", "value": 0.97}, {"measurement": "normalized growth", "setting": "S. cerevisiae deletion strains, locus YOR083W, strain WHI5, active compounds read low", "value": 0.927}, {"measurement": "normalized growth", "setting": "S. cerevisiae deletion strains, locus YOR106W, strain vam3, active compounds read low", "value": 0.95}, {"measurement": "normalized growth", "setting": "S. cerevisiae deletion strains, locus YOR136W, strain idh2, active compounds read low", "value": 1}, {"measurement": "normalized growth", "setting": "S. cerevisiae deletion strains, locus YOR144C, strain elg1, active compounds read low", "value": 0.997}, {"measurement": "normalized growth", "setting": "S. cerevisiae deletion strains, locus YOR184W, strain ser1, active compounds read low", "value": 0.875}, {"measurement": "normalized growth", "setting": "S. cerevisiae deletion strains, locus YOR231W, strain MKK1, active compounds read low", "value": 0.998}, {"measurement": "normalized growth", "setting": "S. cerevisiae deletion strains, locus YOR265W, strain rbl2, active compounds read low", "value": 0.986}, {"measurement": "normalized growth", "setting": "S. cerevisiae deletion strains, locus YOR270C, strain vph1, active compounds read low", "value": 0.867}, {"measurement": "normalized growth", "setting": "S. cerevisiae deletion strains, locus YOR290C, strain snf2, active compounds read low", "value": 0.873}, {"measurement": "normalized growth", "setting": "S. cerevisiae deletion strains, locus YOR316C, strain cot1, active compounds read low", "value": 0.986}, {"measurement": "normalized growth", "setting": "S. cerevisiae deletion strains, locus YPL051W, strain arl3, active compounds read low", "value": 0.937}, {"measurement": "normalized growth", "setting": "S. cerevisiae deletion strains, locus YPL055C, strain LGE1, active compounds read low", "value": 0.963}, {"measurement": "normalized growth", "setting": "S. cerevisiae deletion strains, locus YPL078C, strain atp4, active compounds read low", "value": 0.939}, {"measurement": "normalized growth", "setting": "S. cerevisiae deletion strains, locus YPL106C, strain sse1, active compounds read low", "value": 0.991}, {"measurement": "normalized growth", "setting": "S. cerevisiae deletion strains, locus YPL240C, strain hsp82, active compounds read low", "value": 0.967}, {"measurement": "normalized growth", "setting": "S. cerevisiae deletion strains, locus YPL256C, strain CLN2, active compounds read low", "value": 1}, {"measurement": "normalized growth", "setting": "S. cerevisiae deletion strains, locus YPR119W, strain clb2, active compounds read low", "value": 0.986}, {"measurement": "normalized growth", "setting": "S. cerevisiae deletion strains, locus YPR141C, strain kar3, active compounds read low", "value": 0.954}, {"measurement": "normalized growth", "setting": "S. cerevisiae deletion strains, locus YPR163C, strain tif3, active compounds read low", "value": 0.982}, {"measurement": "normalized growth", "setting": "S. cerevisiae deletion strains, locus YPR167C, strain met16, active compounds read low", "value": 0.982}, {"measurement": "normalized growth", "setting": "S. cerevisiae deletion strains, strain wtn01, active compounds read low", "value": 0.955}, {"measurement": "normalized growth", "setting": "S. cerevisiae strains, strain wild type, active compounds read low", "value": 0.991}]}
